An excerpt weighted towards active compounds, which were near 1.3% of everything screened.
PLAP activator – activators of human placental alkaline phosphatase | activation fold at 20 µM | P05187 | purified PLAP enzyme, luminescent substrate read-out; active compounds read high | AID 696 | hit rate 1.2% among 96,000; in the data active means activation fold above about 2
Ecoli WT expand – E. coli BW25113 growth inhibition, expanded screen; OD600 absorbance; growth inhibition, % at 100 µM; hit rate 0.15% among 98,000;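 active means growth inhibition above about 50% at one test dose, limit read from the data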;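 further: growth measured after 20 h incubation at 37 °C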
TNAP act DEA – activates human TNAP at intermediate phosphate acceptor concentration | P05186 | purified TNAP, CDP-star luminescence, 100 mM DEA, 30 min; active compounds read high; scale: 0 levamisole-inhibited, 1 vehicle-only enzyme | activation factor at 20 µM | 64,000 tested, under 10 active | AID 813;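 active means activation factor of at least 2 at 20 µM, relative to controls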
HePTP inh – blocks human HePTP tyrosine phosphatase | P35236 | inhibition, % at 20 µM | hit rate 0.64% among 110,000 | AID 521 | recombinant HePTP phosphatase activity, OD absorbance; in the data active means inhibition above about 50%;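 further: plate controls were vehicle for no effect and reference inhibitor for full effect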
Target sequence (P35236 whole entry, looked up): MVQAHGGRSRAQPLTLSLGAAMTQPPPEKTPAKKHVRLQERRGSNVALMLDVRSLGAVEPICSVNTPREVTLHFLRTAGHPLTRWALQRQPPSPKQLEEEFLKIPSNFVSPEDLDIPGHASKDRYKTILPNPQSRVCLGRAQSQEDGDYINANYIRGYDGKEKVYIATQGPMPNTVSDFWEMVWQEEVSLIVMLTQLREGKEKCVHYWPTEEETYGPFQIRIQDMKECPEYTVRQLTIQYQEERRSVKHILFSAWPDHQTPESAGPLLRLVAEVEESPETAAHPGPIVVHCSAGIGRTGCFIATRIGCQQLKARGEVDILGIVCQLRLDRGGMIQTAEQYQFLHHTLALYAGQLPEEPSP
Numbers without * were called inactive; x = no result shown.

SMILES	PLAP activator	Ecoli WT expand	TNAP act DEA	HePTP inh
CCN1C(=O)C(=Cc2ccc(-c3cccc(C(=O)O)c3)o2)C(=O)N(CC)C1=S	x	x	x	15.3
CCN(CC)CCn1nc(C)nc1-c1ccccc1O	2.3*	3.0	0.9	-0.1
c1ccc2c(c1)CC1(CCCC1)n1nnnc1-2	0.9	0.0	0.9	1.7
CC(=O)c1c(C)oc2ccc(OC(=O)c3cccc(Cl)c3)cc12	x	x	x	2.4
Clc1ccc(OCCn2ccnc2)c2ccccc12	1.1	64.0*	1	2.0
Cc1ccc(C)n1-c1ccc(C(=O)O)cc1	1.6	5.0	x	x
CCOC(=O)c1ccc(-n2[nH]c(-c3ccccc3)cc2=O)cc1	1.2	11.0	0.8	15.5
O=C(CC1S/C(=N\N=C\c2ccco2)NC1=O)Nc1cccc(Cl)c1Cl (configuration not stated)	x	x	x	8.9
CCOc1ccccc1/C=C1/C(=O)NN(c2ccc(I)cc2)C1=O	x	x	x	18.1
CC1(C)CC(=O)C2=C(C1)OC(N)=C(C#N)C2c1ccccc1OC(=O)N1CCOCC1 (configuration not stated)	1.1	-3.0	0.9	6.3
O=C(CC1(C(F)(F)F)NCCO1)c1cccs1 (configuration not stated)	x	x	x	-9.1
COc1cc(/C=N/Nc2nc3ccccc3o2)cc(OC)c1O	2.3*	7.0	x	x
Cc1ccc(C)n1-c1cc(C(=O)O)ccc1O	x	x	x	103.2*
C=CCn1c2ccccc2c2nnc(SC)nc21	x	x	x	7.7
COc1ccc(OC)c(NC(=O)CC2C(=O)NCCN2C(=O)Nc2cccc(Cl)c2)c1 (configuration not stated)	2*	8.0	x	x
CC(=O)Nc1nc(SCc2ccc(Cl)cc2Cl)n[nH]1	1	5.0	x	x
Cc1ccc(NC(=O)c2c(-c3ccccc3)noc2C)cc1C	x	x	x	103.6*
CCC(=O)NC(=S)NNC(=O)c1ccc([N+](=O)[O-])cc1	1.8	28.0	x	x
CC(=O)c1cc2c(cc1[N+](=O)[O-])OCCO2	x	x	x	6.6
COC(=O)c1c(-c2ccc(C)c(C)c2)csc1N	x	x	x	103.7*
O=C(Cc1ccc(Br)cc1)c1ccc(O)cc1O	1.2	59.0*	0.9	2.6
COC(=O)c1ccc(C(=O)Nc2cc(Cl)ccc2Cl)cc1NC(=O)C(C)Oc1ccccc1 (configuration not stated)	x	x	x	66.4*
COc1ccc(/C=N/Nc2nc3ccccc3o2)cc1O	2.1*	1.0	x	x
CCOC(=O)CCCCC(=O)c1[nH]c(=O)[nH]c1CSc1nc(C)cc(=O)[nH]1	2.2*	-4.0	0.9	-1.4
CCOC(=O)c1c(C)[nH]c(N=Nc2cccc(OC)c2)c1C	x	x	x	103.3*
SMILES	PLAP activator	Ecoli WT expand	TNAP act DEA	HePTP inh
CCC(=O)Nc1cc(-c2nn(C)c(=O)c3ccccc23)ccc1N1CCOCC1	2*	-4.0	x	x
Cc1nc(N2N=C3/C(=C/c4ccc(F)cc4)CCCC3C2c2ccc(F)cc2)sc1C(=O)N(C)C (configuration not stated)	2*	-6.0	x	x
COC(=O)c1ccccc1NC(=O)c1ccc2c(c1)OCCO2	0.9	-5.0	0.9	6.2
O=C(NNC(=S)Nc1ccccc1)c1ccco1	1.6	-7.0	x	x
O=C1S/C(=C\c2ccc(-c3ccccc3[N+](=O)[O-])o2)C(=O)N1c1ccccc1	x	x	x	-0.1
CCOC(=O)c1ccc(N2NC(=O)/C(=C/c3cc(OC)c(O)c(OC)c3)C2=O)cc1	x	x	x	89.0*
C/C(CC(=O)Nc1ccc(N(C)C)cc1)=N\NC(=O)c1ccccn1	2*	0.0	x	x
N#Cc1c(-c2ccc(Br)cc2)cc(-c2ccco2)c(C#N)c1N	x	x	x	100.7*
COC(=O)C1=C(C)NC(=O)/C1=C\c1ccc(Br)cc1	x	x	x	66.7*
CC(=O)NNc1nc2ccccc2s1	2.1*	-6.0	x	6.9
Cc1cc(NC(=O)CSc2nnc3c4ccccc4n(C)c3n2)no1	x	x	x	8.7
CCOC(=O)c1[nH]c(=O)[nH]c1COC(=O)c1cc2ccccc2o1	2.2*	-13.0	1.2	0.5
C=CCN1C(=O)/C(=C\c2ccc(-c3ccccc3[N+](=O)[O-])o2)C(=O)NC1=S	x	x	x	15.0
Cc1c(C(=O)O)cccc1-n1c(C)ccc1C	x	x	x	103.9*
CCN(CC)C(=O)c1ccccc1-c1ccccc1C(=O)O	x	x	x	-3.5
COCCn1c(SCC(=O)N2CCCc3ccccc32)nc2c(c1=O)SC(C)C2 (configuration not stated)	1.4	2.0	x	x
CCC(CC)c1nnc(NC(=O)c2nc3nc(C)cc(C)n3n2)s1	1.1	0.0	x	x
CN1CCN(C(=O)CCc2nc3ccccc3c(=O)[nH]2)CC1	1	2.0	x	x
Cn1c(/C(C#N)=C(\O)CN2CCN(Cc3ccccc3)CC2)nc2ccccc21	2.5*	4.0	1	7.0
S=C1NC(=S)/C(=C\c2ccc(-c3ccc(Br)cc3)o2)S1	x	x	x	92.8*
CCOc1cc(CNc2ccc3cn[nH]c3c2)ccc1OC	1.4	5.0	x	x
CN(C)S(=O)(=O)c1ccc(NC(=O)N2CCN(c3cccc(C(F)(F)F)c3)CC2)cc1	2.1*	8.0	x	x
CN(C)c1nc(SCc2ccccc2Cl)nc2c1CCCC2	1	-2.0	x	x
CCOc1ccc2nc(SCc3ccc(C(=O)OC)o3)[nH]c2c1	2.2*	11.0	1	10.6
COCCNC(=S)NNC(=O)c1ccco1	2.1*	-2.0	x	x
SMILES	PLAP activator	Ecoli WT expand	TNAP act DEA	HePTP inh
Cc1ccsc1C(=O)Nc1nnc(-c2ccco2)o1	1.1	85.0*	0.9	5.0
CSc1nnc(-c2ccccc2N=Cc2c(C)[nH]n(-c3ccc4ccccc4c3)c2=O)c(=O)[nH]1	1.1	-7.0	x	x
COC(=O)c1ccc(O)c(Sc2cc(C(=O)OC)ccc2O)c1	1.5	21.0	1.1	8.4
COc1cc(/C=C2\SC(=S)NC2=O)cc(Br)c1OC(C)=O	x	x	x	-9.7
O=C1c2ccc(Oc3ccc4c(c3)C(=O)N(c3ccc(S)cc3)C4=O)cc2C(=O)N1c1ccc(S)cc1	x	x	x	101.8*
O=C(CSc1ncn[nH]1)Nc1nc(-c2ccccc2)cs1	2.8*	8.0	x	x
Clc1ccc(Cl)c(-c2nn3c(Cn4cnc5ccccc54)nnc3s2)c1	x	x	0.9	10.9
CCCCCNC(=O)c1ccc(C(=O)NCCCCC)cc1	x	x	x	3.5
Oc1c(CN2CCc3ccccc3C2)cc(Cl)c2cccnc12	1.8	86.0*	1.1	-4.3
c1ccc(C2N(c3ccccc3)CCN2c2ccccc2)cc1	x	x	x	-2.2
COC(=O)c1sc(NC(=O)c2sc3cc(C)ccc3c2Cl)c(C#N)c1C	x	x	x	102.7*
O=[N+]([O-])c1cccc(CN2CCN(S(=O)(=O)c3ccc(Cl)cc3)CC2)c1	x	x	x	101.7*
Cc1ccc(OCCSc2ncnc3nc[nH]c23)cc1	2.4*	-4.0	x	2.8
Cc1ccc(C)n1-c1ccc(Cl)c(C(=O)NN)c1	x	x	x	1.1
Cc1ccc(C)n1-c1ccc(OCC(=O)O)cc1	x	x	x	104.0*
O=C(CSc1ncn[nH]1)Nc1ccc(F)cc1	x	x	x	-0.9
CCOC(=O)N1CCC(NC(=O)CS(=O)Cc2nc(-c3ccc(OC)c(OC)c3)oc2C)CC1 (configuration not stated)	1.4	6.0	1	6.0
O=C1NC(=S)N(c2cccc(Br)c2)C(=O)/C1=C/c1ccc(-c2ccc(C(=O)O)cc2)o1	x	x	x	69.4*
